# Experimental data: paper PMC7862700, “An all-to-all approach to the identification of sequence-specific readers for epigenetic DNA modifications on cytosine”
# What was measured:
# Experiment in all cases: DAPPL (digital affinity profiling via proximity ligation, sequencing); 10 mM Tris-HCl pH 7.5, 50 mM NaCl, 1 mM DTT, 4% glycerol, room temperature, 30 min; GST-TFs on glutathione beads, 16-mer random dsDNA library, 0.1% formaldehyde crosslink after washing; high values mean tight binding
# FLI1 = molecular target: T1, FLI1 (Homo sapiens, UniProt Q01543 1-452); conditions: protein: recombinant; tags: N-terminal GST; dsDNA, one strand shown
# T1 sequence: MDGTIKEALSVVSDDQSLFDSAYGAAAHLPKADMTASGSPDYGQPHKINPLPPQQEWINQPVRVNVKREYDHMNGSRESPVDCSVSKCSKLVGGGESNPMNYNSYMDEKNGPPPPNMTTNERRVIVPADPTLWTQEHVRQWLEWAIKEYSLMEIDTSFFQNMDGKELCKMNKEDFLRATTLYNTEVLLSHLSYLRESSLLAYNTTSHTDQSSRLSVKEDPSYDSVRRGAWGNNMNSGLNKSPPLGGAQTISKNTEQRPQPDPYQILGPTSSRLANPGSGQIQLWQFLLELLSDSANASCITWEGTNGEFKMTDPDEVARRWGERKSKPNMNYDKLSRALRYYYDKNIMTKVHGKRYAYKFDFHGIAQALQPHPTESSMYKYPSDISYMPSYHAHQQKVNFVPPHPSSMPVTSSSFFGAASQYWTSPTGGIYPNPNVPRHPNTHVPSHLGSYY
# Summary of the method: (§1)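 Sequencing on an Illumina NextSeq500 followed washing, crosslinking with 0.1% formaldehyde, proximity ligation (BsaI/T4 ligase, 1 h, 37 °C) and PCR amplification of pools that had been incubated for 30 min at room temperature with 200 nmole of a random double-stranded 16-mer DNA library in Tris/NaCl/DTT/glycerol buffer. Each pool held DNA-barcoded human transcription factors, expressed in yeast as GST fusions and captured on glutathione beads, plus a tag-only sample. Binding signal is a hexamer's read frequency for a factor divided by its frequency in the tag-only sample.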
# ELK1 = molecular target: T2, ELK1 (Homo sapiens, UniProt P19419 1-428); conditions: protein: recombinant; tags: N-terminal GST; dsDNA, one strand shown
# T2 sequence: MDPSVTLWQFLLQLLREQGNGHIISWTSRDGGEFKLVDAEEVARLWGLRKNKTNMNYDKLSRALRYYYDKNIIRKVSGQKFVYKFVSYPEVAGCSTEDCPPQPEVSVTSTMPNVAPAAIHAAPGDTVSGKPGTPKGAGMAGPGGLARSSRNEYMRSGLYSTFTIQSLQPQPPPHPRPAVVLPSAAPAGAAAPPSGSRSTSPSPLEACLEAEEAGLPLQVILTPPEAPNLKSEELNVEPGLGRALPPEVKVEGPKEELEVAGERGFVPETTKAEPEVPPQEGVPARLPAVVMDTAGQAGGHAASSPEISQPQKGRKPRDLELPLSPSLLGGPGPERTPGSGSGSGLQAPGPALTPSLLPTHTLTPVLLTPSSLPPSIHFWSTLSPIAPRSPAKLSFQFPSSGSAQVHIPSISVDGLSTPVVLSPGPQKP
# Summary of the method: as §1
# GABPA = molecular target: T3, GABPA (Homo sapiens, UniProt Q06546 1-454); conditions: protein: recombinant; tags: N-terminal GST; dsDNA, one strand shown
# T3 sequence: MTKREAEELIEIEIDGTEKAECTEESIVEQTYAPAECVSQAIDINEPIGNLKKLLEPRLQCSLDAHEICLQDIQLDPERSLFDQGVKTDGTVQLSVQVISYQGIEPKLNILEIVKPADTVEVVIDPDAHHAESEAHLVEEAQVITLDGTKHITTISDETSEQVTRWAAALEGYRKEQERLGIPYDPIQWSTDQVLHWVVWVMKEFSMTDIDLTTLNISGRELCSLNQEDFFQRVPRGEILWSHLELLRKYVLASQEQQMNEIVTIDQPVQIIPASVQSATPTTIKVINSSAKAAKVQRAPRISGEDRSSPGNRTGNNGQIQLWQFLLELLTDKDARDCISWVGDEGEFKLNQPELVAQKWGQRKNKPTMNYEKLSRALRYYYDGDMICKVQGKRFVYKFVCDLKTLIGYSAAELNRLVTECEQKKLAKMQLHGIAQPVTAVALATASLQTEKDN
# Summary of the method: as §1
# ERG = molecular target: T4, ERG (Homo sapiens, UniProt P11308 1-479); conditions: protein: recombinant; tags: N-terminal GST; dsDNA, one strand shown
# T4 sequence: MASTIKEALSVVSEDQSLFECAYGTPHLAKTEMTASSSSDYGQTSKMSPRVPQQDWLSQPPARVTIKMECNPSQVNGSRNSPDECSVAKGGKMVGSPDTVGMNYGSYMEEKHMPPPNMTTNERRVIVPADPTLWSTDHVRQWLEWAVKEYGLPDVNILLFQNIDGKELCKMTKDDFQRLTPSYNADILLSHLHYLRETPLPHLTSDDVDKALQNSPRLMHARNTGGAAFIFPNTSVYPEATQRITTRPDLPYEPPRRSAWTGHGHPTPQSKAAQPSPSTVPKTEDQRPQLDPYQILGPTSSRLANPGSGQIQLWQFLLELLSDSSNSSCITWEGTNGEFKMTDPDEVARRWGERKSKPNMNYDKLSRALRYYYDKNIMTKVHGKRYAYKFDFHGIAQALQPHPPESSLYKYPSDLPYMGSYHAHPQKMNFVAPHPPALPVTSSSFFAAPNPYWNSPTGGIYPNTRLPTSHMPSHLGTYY
# Summary of the method: as §1
# ELF1 = ELF1 (Homo sapiens, UniProt P32519 1-619); conditions: protein: recombinant; tags: N-terminal GST; dsDNA, one strand shown
# ELF1, sequence (P32519 whole entry): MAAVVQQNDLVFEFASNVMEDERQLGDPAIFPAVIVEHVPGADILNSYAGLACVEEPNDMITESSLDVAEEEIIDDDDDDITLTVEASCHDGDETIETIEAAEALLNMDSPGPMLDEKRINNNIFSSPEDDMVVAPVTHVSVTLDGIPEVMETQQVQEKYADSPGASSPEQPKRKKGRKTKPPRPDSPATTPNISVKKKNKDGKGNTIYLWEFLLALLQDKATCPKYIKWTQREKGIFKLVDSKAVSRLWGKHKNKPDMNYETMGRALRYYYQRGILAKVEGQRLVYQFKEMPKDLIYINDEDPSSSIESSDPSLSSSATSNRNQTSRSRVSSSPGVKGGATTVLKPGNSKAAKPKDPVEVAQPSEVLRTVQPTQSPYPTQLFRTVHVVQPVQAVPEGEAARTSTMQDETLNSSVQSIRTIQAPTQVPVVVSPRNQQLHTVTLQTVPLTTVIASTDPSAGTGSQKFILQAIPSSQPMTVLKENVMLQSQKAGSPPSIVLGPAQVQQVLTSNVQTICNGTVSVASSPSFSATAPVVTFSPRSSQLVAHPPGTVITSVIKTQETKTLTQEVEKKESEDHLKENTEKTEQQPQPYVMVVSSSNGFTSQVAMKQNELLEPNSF
# Summary of the method: as §1
# EHF = molecular target: T5, EHF (Homo sapiens, UniProt Q9NZC4 1-300); conditions: protein: recombinant; tags: N-terminal GST; dsDNA, one strand shown
# T5 sequence: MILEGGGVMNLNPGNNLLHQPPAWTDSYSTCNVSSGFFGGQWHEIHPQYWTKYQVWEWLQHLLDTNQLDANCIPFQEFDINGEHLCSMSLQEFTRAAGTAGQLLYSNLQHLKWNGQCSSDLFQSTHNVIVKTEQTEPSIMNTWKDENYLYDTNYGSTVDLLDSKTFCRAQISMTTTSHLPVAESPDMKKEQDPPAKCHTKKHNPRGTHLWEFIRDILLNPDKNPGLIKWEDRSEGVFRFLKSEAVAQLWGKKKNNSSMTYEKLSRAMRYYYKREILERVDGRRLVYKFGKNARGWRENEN
# Summary of the method: as §1
# SPI1 = SPI1 (Homo sapiens, UniProt P17947 1-270); conditions: protein: recombinant; tags: N-terminal GST; dsDNA, one strand shown
# Summary of the method: as §1
# SPIB = SPIB (Homo sapiens, UniProt Q01892 1-262); conditions: protein: recombinant; tags: N-terminal GST; dsDNA, one strand shown
# SPIB, sequence (Q01892 whole entry): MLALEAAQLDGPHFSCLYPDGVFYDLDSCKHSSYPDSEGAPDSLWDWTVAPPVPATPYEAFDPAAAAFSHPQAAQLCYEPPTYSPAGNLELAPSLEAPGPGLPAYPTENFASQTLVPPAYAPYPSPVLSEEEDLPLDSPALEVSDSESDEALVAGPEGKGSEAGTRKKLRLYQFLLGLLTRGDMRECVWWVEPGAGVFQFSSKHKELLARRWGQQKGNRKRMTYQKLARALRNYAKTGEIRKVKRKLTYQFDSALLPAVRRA
# Summary of the method: as §1
# ELK3 = molecular target: T6, ELK3 (Homo sapiens, UniProt P41970 1-407); conditions: protein: recombinant; tags: N-terminal GST; dsDNA, one strand shown
# T6 sequence: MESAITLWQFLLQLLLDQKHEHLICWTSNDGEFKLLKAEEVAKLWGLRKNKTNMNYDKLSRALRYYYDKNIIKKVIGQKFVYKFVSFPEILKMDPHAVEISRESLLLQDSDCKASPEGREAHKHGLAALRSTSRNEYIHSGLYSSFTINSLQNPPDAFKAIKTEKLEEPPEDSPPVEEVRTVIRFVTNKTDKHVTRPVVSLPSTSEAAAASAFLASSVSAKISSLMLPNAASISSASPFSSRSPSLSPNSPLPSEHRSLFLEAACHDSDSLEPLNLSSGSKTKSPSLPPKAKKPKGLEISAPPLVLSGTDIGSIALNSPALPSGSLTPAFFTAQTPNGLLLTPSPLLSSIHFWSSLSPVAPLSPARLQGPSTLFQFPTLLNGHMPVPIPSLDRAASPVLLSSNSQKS
# Summary of the method: as §1
# FEV = molecular target: T7, FEV (Homo sapiens, UniProt Q99581 1-238); conditions: protein: recombinant; tags: N-terminal GST; dsDNA, one strand shown
# T7 sequence: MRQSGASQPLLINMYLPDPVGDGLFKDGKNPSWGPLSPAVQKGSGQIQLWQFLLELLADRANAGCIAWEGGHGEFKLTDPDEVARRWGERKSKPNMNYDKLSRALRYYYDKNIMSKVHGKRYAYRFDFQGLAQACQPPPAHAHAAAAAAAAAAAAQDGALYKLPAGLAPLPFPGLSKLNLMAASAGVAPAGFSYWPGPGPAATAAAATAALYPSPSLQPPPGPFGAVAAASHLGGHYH
# Summary of the method: as §1
# ETV5 = ETV5 (Homo sapiens, UniProt P41161 1-510); conditions: protein: recombinant; tags: N-terminal GST; dsDNA, one strand shown
# ETV5, sequence (P41161 whole entry): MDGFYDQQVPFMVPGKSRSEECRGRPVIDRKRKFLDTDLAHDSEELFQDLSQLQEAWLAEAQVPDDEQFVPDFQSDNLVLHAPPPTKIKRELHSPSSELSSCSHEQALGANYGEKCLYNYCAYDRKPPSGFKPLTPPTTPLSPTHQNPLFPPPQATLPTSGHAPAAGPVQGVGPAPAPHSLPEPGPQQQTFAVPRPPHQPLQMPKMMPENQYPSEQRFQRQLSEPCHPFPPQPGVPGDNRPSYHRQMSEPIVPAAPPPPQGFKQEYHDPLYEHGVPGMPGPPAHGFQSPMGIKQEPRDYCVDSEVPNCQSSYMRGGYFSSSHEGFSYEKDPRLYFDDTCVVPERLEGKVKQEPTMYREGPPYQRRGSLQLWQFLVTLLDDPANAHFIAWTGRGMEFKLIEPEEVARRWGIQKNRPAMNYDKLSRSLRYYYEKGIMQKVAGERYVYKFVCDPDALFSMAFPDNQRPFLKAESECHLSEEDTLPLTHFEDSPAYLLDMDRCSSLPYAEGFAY
# Summary of the method: as §1
# HSF1 = HSF1 (Homo sapiens, UniProt Q00613 1-529); conditions: protein: recombinant; tags: N-terminal GST; chain copies: 3; dsDNA, one strand shown
# HSF1, sequence (Q00613 whole entry): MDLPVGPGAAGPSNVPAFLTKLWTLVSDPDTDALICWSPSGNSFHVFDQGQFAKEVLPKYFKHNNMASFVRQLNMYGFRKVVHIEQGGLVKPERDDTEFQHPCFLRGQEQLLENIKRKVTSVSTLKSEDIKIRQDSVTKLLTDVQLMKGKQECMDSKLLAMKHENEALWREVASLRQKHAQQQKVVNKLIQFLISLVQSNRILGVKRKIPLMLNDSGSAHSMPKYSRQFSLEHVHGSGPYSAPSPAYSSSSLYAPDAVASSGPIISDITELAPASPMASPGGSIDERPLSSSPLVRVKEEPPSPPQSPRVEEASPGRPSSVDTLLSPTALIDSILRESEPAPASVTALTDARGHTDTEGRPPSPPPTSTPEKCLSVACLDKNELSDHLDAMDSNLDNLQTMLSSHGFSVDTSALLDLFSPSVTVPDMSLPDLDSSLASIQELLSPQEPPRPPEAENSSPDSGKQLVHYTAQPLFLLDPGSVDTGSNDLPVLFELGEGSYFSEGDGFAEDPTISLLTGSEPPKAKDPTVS
# Summary of the method: as §1
# SPIC = molecular target: T8, SPIC (Homo sapiens, UniProt Q8N5J4 1-248); conditions: protein: recombinant; tags: N-terminal GST; dsDNA, one strand shown
# T8 sequence: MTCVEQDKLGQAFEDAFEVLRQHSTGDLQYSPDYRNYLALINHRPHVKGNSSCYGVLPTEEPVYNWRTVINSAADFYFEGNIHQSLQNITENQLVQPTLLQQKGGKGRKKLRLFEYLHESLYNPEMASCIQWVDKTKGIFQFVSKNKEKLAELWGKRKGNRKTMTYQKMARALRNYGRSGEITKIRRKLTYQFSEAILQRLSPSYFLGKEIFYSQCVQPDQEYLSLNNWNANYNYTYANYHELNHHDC
# Summary of the method: as §1
# ELF4 = ELF4 (Homo sapiens, UniProt Q99607 1-663); conditions: protein: recombinant; tags: N-terminal GST; dsDNA, one strand shown
# ELF4, sequence (Q99607 whole entry): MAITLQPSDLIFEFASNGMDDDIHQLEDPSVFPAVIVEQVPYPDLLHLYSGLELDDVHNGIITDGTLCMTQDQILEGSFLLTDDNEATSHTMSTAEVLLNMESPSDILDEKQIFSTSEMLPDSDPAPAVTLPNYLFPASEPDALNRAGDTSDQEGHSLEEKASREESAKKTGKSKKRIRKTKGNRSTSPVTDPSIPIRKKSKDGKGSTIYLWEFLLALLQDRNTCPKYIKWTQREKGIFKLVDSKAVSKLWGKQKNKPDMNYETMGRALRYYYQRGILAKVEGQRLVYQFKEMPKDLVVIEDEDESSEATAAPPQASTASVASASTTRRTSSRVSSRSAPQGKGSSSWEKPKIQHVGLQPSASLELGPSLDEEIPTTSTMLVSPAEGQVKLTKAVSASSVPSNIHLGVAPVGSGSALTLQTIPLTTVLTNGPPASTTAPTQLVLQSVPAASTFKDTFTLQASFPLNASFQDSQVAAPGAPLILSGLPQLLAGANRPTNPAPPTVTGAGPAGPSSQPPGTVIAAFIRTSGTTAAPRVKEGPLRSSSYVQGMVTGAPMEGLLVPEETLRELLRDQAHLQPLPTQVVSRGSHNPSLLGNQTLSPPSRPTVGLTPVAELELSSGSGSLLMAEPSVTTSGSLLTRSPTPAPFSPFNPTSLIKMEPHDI
# Summary of the method: as §1
# ELK4 = molecular target: T9, ELK4 (Homo sapiens, UniProt P28324-2 1-405); conditions: protein: recombinant; tags: N-terminal GST; dsDNA, one strand shown
# T9 sequence: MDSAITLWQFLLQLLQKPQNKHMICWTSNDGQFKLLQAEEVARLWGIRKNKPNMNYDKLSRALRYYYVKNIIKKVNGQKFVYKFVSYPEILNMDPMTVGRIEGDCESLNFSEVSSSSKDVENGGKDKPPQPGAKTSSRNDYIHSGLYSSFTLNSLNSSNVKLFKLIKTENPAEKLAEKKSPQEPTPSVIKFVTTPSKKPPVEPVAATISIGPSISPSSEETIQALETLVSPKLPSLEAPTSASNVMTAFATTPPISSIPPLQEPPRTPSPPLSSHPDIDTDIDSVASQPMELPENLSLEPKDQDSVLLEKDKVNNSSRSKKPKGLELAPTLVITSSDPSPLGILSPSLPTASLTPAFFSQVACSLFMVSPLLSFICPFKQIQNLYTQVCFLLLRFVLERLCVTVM
# Summary of the method: as §1
# ETV2 = molecular target: T10, ETV2 (Homo sapiens, UniProt O00321 1-342); conditions: protein: recombinant; tags: N-terminal GST; dsDNA, one strand shown
# T10 sequence: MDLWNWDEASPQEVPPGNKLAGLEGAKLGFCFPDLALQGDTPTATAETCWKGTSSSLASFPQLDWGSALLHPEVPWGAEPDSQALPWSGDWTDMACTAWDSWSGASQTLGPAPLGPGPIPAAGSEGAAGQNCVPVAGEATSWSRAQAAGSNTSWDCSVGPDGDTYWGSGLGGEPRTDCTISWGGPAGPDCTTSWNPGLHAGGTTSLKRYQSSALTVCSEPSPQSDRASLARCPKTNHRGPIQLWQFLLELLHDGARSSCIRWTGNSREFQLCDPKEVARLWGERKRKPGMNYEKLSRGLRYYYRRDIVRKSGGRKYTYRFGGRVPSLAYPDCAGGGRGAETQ
# Summary of the method: as §1
# ELF3 = molecular target: T11, ELF3 (Homo sapiens, UniProt P78545 1-371); conditions: protein: recombinant; tags: N-terminal GST; dsDNA, one strand shown
# T11 sequence: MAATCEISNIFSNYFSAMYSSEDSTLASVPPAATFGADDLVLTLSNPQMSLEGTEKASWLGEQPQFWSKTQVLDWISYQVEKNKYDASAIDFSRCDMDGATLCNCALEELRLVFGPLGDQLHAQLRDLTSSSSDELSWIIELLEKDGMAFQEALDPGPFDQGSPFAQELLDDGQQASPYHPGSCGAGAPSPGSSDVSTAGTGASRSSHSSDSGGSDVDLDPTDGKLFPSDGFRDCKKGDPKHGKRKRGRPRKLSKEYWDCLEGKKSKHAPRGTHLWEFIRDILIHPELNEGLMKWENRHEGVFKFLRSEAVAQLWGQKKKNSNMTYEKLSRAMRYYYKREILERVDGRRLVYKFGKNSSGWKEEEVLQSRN
# Summary of the method: as §1
# CRX = CRX (Homo sapiens, UniProt O43186 1-299); conditions: protein: recombinant; tags: N-terminal GST; dsDNA, one strand shown
# CRX, sequence (O43186 whole entry): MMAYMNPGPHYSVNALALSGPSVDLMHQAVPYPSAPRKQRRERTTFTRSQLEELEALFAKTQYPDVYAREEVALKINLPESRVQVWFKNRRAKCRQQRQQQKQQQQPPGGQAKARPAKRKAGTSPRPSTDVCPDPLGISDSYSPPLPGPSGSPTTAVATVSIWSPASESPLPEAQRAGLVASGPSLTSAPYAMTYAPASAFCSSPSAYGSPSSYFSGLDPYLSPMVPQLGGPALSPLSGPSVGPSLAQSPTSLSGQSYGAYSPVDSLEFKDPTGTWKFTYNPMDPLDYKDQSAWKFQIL
# Summary of the method: as §1
# ETV1 = ETV1 (Homo sapiens, UniProt P50549 1-477); conditions: protein: recombinant; tags: N-terminal GST; dsDNA, one strand shown
# ETV1, sequence (P50549 whole entry): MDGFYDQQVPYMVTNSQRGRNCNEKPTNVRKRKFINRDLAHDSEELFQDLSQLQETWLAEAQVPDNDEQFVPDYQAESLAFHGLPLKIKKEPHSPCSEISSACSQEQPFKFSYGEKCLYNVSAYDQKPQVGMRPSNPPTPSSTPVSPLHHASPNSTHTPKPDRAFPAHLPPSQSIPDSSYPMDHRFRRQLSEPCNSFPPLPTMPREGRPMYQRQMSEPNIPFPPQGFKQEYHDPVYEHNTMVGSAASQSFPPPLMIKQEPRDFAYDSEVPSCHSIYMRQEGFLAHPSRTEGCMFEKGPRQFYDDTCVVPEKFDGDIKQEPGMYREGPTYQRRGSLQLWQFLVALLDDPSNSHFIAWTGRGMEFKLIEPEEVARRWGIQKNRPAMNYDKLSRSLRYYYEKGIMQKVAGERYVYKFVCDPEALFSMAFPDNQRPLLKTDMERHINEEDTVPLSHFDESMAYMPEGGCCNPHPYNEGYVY
# Summary of the method: as §1
sequence,measurement,setting,value
TTATGT,binding signal,FLI1,"1.3 fold enrichment (6-mer frequency, TF over GST control)"
same,binding signal,ELK1,"1.3 fold enrichment (6-mer frequency, TF over GST control)"
same,binding signal,GABPA,"1.27 fold enrichment (6-mer frequency, TF over GST control)"
same,binding signal,ERG,"1.31 fold enrichment (6-mer frequency, TF over GST control)"
same,binding signal,ELF1,"1.24 fold enrichment (6-mer frequency, TF over GST control)"
same,binding signal,EHF,"1.28 fold enrichment (6-mer frequency, TF over GST control)"
same,binding signal,SPI1,"1.31 fold enrichment (6-mer frequency, TF over GST control)"
same,binding signal,SPIB,"1.32 fold enrichment (6-mer frequency, TF over GST control)"
same,binding signal,ELK3,"1.22 fold enrichment (6-mer frequency, TF over GST control)"
same,binding signal,FEV,"1.15 fold enrichment (6-mer frequency, TF over GST control)"
same,binding signal,ETV5,"1.38 fold enrichment (6-mer frequency, TF over GST control)"
same,binding signal,HSF1,"1.63 fold enrichment (6-mer frequency, TF over GST control)"
same,binding signal,SPIC,"1.17 fold enrichment (6-mer frequency, TF over GST control)"
same,binding signal,ELF4,"1.38 fold enrichment (6-mer frequency, TF over GST control)"
same,binding signal,ELK4,"1.38 fold enrichment (6-mer frequency, TF over GST control)"
same,binding signal,ETV2,"1.13 fold enrichment (6-mer frequency, TF over GST control)"
same,binding signal,ELF3,"1.41 fold enrichment (6-mer frequency, TF over GST control)"
same,binding signal,CRX,"2.24 fold enrichment (6-mer frequency, TF over GST control)"
same,binding signal,ETV1,"1.29 fold enrichment (6-mer frequency, TF over GST control)"
